Data published in PubChem BioAssay AID1949 (Southern Research Institute, 2009).
About 1,600 (1.6%) of roughly 100,000 compounds were called active. Inconclusive results (about 3%) are left out. The list is a sample of the results. Unmarked numbers belong to inactive results. The rule behind the calls is not given here.

assay: Confirmatory growth inhibition assay against Mycobacterium tuberculosis H37Rv, potency (AID 1949);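 for inhibition: bacteria grown 7 days with compound before Alamar blue readout; 0% = untreated bacteria wells and 100% = bacteria with saturating antibiotic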; conditions: M. tuberculosis H37Rv growth inhibition; stronger effect = higher value, concentration not given here

| SMILES | inhibition |
| --- | --- |
| O=C(Nc1nc(-c2ccc(F)cc2)cs1)c1cccc2ccccc12 | 32.4% |
| CCn1c(/C=C/c2ccco2)nc2ccccc21 | inactive |
| COc1ccc(OC)c(N(CC(=O)Nc2ccccc2SC)S(=O)(=O)c2ccccc2)c1 | 13.5% |
| Cc1ccc(NS(=O)(=O)c2ccc(NS(=O)(=O)c3c(C)cc(C)cc3C)cc2)cc1 | inactive |
| COc1ccc(NC(=O)c2c(NC(=O)c3ccccc3F)sc3c2CCC3)cc1 | inactive |
| CCOC(=O)c1ccc(Oc2nc(NCc3ccccc3)nc(N(C)C)n2)cc1 | inactive |
| COC(=O)CSc1nc(C23CC4CC(CC(C4)C2)C3)cc(C(F)(F)F)c1C#N | 1.01% |
| CCn1c(CC(=O)Nc2cccc(OC)c2)nnc1SCC(=O)c1ccc(Br)cc1 | inactive |
| Cc1cccc(NC(=O)c2sc3cccc(Cl)c3c2Cl)c1 | inactive |
| C=CCN(CC=C)CC(O)Cn1c(C)c(C)c2ccccc21 (stereo not drawn) | inactive |
| CCOC(=O)c1cc(-c2ccccc2)sc1NC(=O)c1ccccc1Br | inactive |
| O=C(Nc1c(C(=O)N2CCCCCC2)cnn1-c1ccccc1Cl)c1ccccc1Cl | inactive |
| CCCc1ccc(C(C)NC(=O)c2ccc(C)s2)cc1 (stereo not drawn) | inactive |
| O=C(NCCc1ccccc1)Nc1cccc2ccccc12 | inactive |
| COCCNCCCCOc1ccc(C)cc1[N+](=O)[O-] | inactive |
| Cc1ccc(NC(=O)CCc2ccc(S(=O)(=O)NCCc3ccccc3)cc2)cc1C | inactive |
| CCOC(=O)N1CCN(C(=O)c2ccc(I)cc2)CC1 | inactive |
| CC1=C(C(=O)Nc2ccccc2)C(c2ccc(I)cc2)NC(=O)N1 (stereo not drawn) | inactive |
| CCOc1cc(CNC(CC)CO)c(Cl)cc1OCC(N)=O (stereo not drawn) | inactive |
| OCCNc1nc2ccccc2n1-c1ccccc1 | 1.48% |
| O=C(CCCn1c(=S)[nH]c2ccccc2c1=O)N1CC=C(c2ccccc2)CC1 | inactive |
| Cc1ccc(C(=O)Nc2ccc(C(=O)NCCCC(=O)O)cc2)o1 | 4.21% |
| CS(=O)(=O)N(CC(=O)Nc1ccccc1Cl)c1cccc([N+](=O)[O-])c1 | inactive |
| O=C1c2ccccc2C(=O)N1c1nnc(Sc2ccc([N+](=O)[O-])c3cccnc23)s1 | inactive |

| SMILES | inhibition |
| --- | --- |
| OC(c1ccccc1)c1nc2ccccc2n1Cc1cccc(Cl)c1 (stereo not drawn) | inactive |
| CC(C)c1ccccc1NC(=O)COc1ccc(-c2ccccc2)cc1 | inactive |
| COC(=O)C1C(=O)OC(C)(C)C2CCC(C)CC12 (stereo not drawn) | inactive |
| COc1ccc(N2C(=O)CC(N3CCN(CC(=O)NC(C)C)CC3)C2=O)cc1 (stereo not drawn) | inactive |
| CCOC(=O)N1CCN(C(=O)COc2cccc(C)c2C)CC1 | inactive |
| Cc1c(Cl)cccc1N1CC(O)=C(c2nc3ccccc3s2)C1=N | 3.11% |
| COC(=O)c1noc(-c2ccc(F)cc2)n1 | inactive |
| O=S(=O)(NCCC1=CCCCC1)c1ccccc1 | inactive |
| O=C1OCCC1Sc1nnc(-c2ccc(Br)cc2)o1 (stereo not drawn) | inactive |
| CC(=O)Nc1ccc(NC(=O)C(C)Oc2ccc(Cl)c(C)c2)cc1 (stereo not drawn) | inactive |
| CCOc1ccccc1OCCOCCNCc1ccccc1 | inactive |
| CCN(C(=O)c1ccccc1Br)c1ccccc1C | 8.56% |
| Fc1c(F)c(F)c(Cn2ccc(NC(=S)Nc3ccccc3C(F)(F)F)n2)c(F)c1F | inactive |
| Cc1nc(SCc2cccc(C(=O)O)c2)nc2c1CCCC2 | inactive |
| O=C(O)c1ccccc1-c1nc(-c2ccccc2F)no1 | inactive |
| S=C(NCc1ccccc1)Nc1c(Cl)cccc1Cl | inactive |
| CC1(C)CC(=O)CC(C)(C)N1OC(=O)c1ccncc1 | inactive |
| CCOC(=O)c1ccc(NC(=O)CSc2nnc(-c3ccccc3Cl)n2CC)cc1 | inactive |
| CCOc1cc(C)c(S(=O)(=O)NCc2cccnc2)cc1C | inactive |
| COc1cc(S(=O)(=O)NC2CCCCC2)ccc1Cl | inactive |
| CCOC(=O)c1ccc(COC(=O)c2ccc(C=O)cc2)cc1 | 2.19% |
| CCn1c(CNC(=O)c2cccs2)nnc1SCC(=O)Nc1ccc(Br)cc1F | inactive |
| CCc1cccc(C)c1NC(=O)CN(c1cccc(Br)c1)S(C)(=O)=O | inactive |
| CC(C)CNC(=O)c1ccccc1NC(=O)CCSc1ccccc1 | inactive |

| SMILES | inhibition |
| --- | --- |
| O=C1C2C3C=CC(C3)C2C(=O)N1CCC(=O)N1c2ccccc2Sc2ccccc21 (stereo not drawn) | inactive |
| COc1cccc2cc(-c3nnc(SCC(=O)Nc4cccc(SC)c4)n3C)oc12 | 1.86% |
| CCOc1ccc(N(CC(N)=O)S(=O)(=O)c2ccc(OC)c(OC)c2)cc1 | inactive |
| COC(=O)c1ccc(NC(=O)CN(Cc2ccccc2)S(C)(=O)=O)cc1 | inactive |
| O=S(=O)(c1cccc(S(=O)(=O)N2CCCC2)c1)N1CCCC1 | inactive |
| COc1ccc([N+](=O)[O-])cc1NC(=O)C1CC(=O)N=C(N)S1 (stereo not drawn) | 0.16% |
| COc1ccc(N(CC(=O)Nc2ccc(F)cc2F)S(=O)(=O)c2ccc(C)c([N+](=O)[O-])c2)cc1 | inactive |
| O=S(=O)(c1ccccc1)c1ccc(COc2cccc3cccnc23)cc1 | 1.33% |
| COc1ccc(CNC2C3CC4CC(C3)CC2C4)cc1 (stereo not drawn) | inactive |
| COC(=O)c1ccc(SC2CCCCC2)c([N+](=O)[O-])c1 | inactive |
| C=CCn1c(COc2ccc(C)cc2OCC)nnc1SCC(=O)Nc1cc(C(F)(F)F)ccc1Cl | 1.26% |
| COc1ccccc1CNC(=S)Nc1ccc(OC)c(OC)c1 | inactive |
| Cc1cccc2c(N=NC(=O)c3cccnc3)c(O)[nH]c12 | inactive |
| CC(Sc1ccc(Cl)cc1)C(=O)Nc1ccccc1C(=O)O (stereo not drawn) | inactive |
| COc1ccccc1OCCCSc1nc2sc(C)c(C)c2c(=O)n1-c1ccccc1 | inactive |
| Cc1cc(C)c(C#N)c(SCC(=O)Nc2sc3c(c2C#N)CCC3)n1 | inactive |
| O=C(NCCSC1CCCCC1)c1ccc(-c2ccccc2)cc1 | inactive |
| CSc1nc(C)c(Oc2ccccc2)c(=O)n1C | 8.91% |
| CSc1ccc(-c2nnn(CC(=O)Nc3ccc4c(c3)OCO4)n2)cc1 | inactive |
| COc1cc(/C=C2/SC(=O)N(CC(=O)O)C2=O)cc(OC)c1OC | inactive |
| CS(=O)(=O)N(CC(=O)NC1CCCCCC1)c1ccccc1F | inactive |
| CCn1c(SCC(=O)Nc2ccc3c(c2)OCO3)nnc1-c1ccccc1 | 4.1% |
| CN(c1cccc(NC(=O)c2ccccc2N(Cc2ccccc2)S(=O)(=O)c2ccccc2)c1)S(C)(=O)=O | inactive |
| Cc1ccc(F)cc1NC(=O)CSc1ccc(Br)cc1 | 36% |

| SMILES | inhibition |
| --- | --- |
| O=C(Oc1ccc2c3c(c(=O)oc2c1)CCC3)c1cccc(Cl)c1 | inactive |
| Cc1ccc(-c2csc(NC(=O)CSc3ccc(Br)cc3)n2)cc1 | inactive |
| C=CCOc1ccc(C2C(C(=O)c3cccs3)=C(O)C(=O)N2CCN(CC)CC)cc1OC (stereo not drawn) | inactive |
| CC(=O)C(C)n1c(=O)oc2ccc(Cl)cc21 (stereo not drawn) | 0.0633% |
| Cc1cccc2c1N(C)C(=O)C2(O)CC(=O)c1ccco1 (stereo not drawn) | inactive |
| Cc1ccc(NC(=O)COc2ccc3c(C)c(Cc4ccccc4)c(=O)oc3c2C)cc1 | inactive |
| CCCCOc1ccc(C2C(C(=O)c3ccco3)=C(O)C(=O)N2CCOC)cc1OC (stereo not drawn) | inactive |
| CCC(C)n1[nH]c(=O)c2c1NC(=O)CSC2c1ccc(Cl)cc1Cl (stereo not drawn) | 2.1% |
| Cc1ccc(S(=O)(=O)N(C)CC(=O)NCCCc2ccccc2)cc1 | inactive |
| Cc1ccc(OCCCCCNCCO)cc1C | inactive |
| CC(=O)Nc1ccc(S(=O)(=O)Nc2ccc(Cc3ccncc3)cc2)cc1 | inactive |
| COc1cc(OC)cc(C(=O)Nc2ccc(C(F)(F)F)cc2)c1 | inactive |
| CSc1cccc(NC(=O)CCSc2ccc(Cl)cc2)c1 | inactive |
| N#Cc1ccc(Oc2ccc(NC(=O)C3CC=CCC3C(=O)O)cc2)cc1 (stereo not drawn) | inactive |
| CN(C(=O)CN1C(=O)c2ccccc2C1=O)C1CCCCC1 | inactive |
| COc1ccc(OCCN(C)Cc2ccccc2)cc1 | inactive |
| Cc1cc(S(=O)(=O)N2CCOCC2)ccc1F | inactive |
| COc1ccc(Cl)cc1S(=O)(=O)Nc1ccccc1C | 4.41% |
| CCN(CC)C(=O)c1ccc(NC(=O)c2ccccc2I)cc1 | inactive |
| Cc1cc(=O)oc2cc(Oc3nnnn3-c3ccccc3)ccc12 | inactive |
| CCOc1ccc(NC(=O)Nc2ccc(C)cc2Br)cc1 | inactive |
